Measurements from the supplement of paper PMC10670038.
Counter-ions that a name gives are not always drawn. ± gives the standard deviation of the averaged measurements. Whole data set: some 2,000 compounds, median “relative cell viability vs DMSO, compound + 0.2 uM CuET” near 1, cut for the lowest 2% near 0.25. This excerpt belongs to a sample that is enriched for the lowest values.

Each compound was assayed on TE10 (assay: relative cell viability vs DMSO, compound + 0.2 uM CuET (fraction); TE10 is an esophageal squamous carcinoma line; higher = less cytotoxic). Settings: 2 µM; co-treatment: CuET (bis(diethyldithiocarbamate)copper) 0.2 uM; 48 h.
Description: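 TE10 ESCC cells (1,000/well, 384-well plates) were treated with Selleck bioactive library compounds at 2 uM combined with 0.2 uM CuET (copper diethyldithiocarbamate) for 48 h. Viability was read by CellTiter-Glo and expressed relative to DMSO wells. Two technical replicates (A, B).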

SMILES	relative cell viability
C=CS(=O)(=O)NC1CCN(C(=O)CNc2cc(I)c(Cl)cc2OC)CC1 [K-Ras(G12C) inhibitor 9]	0.699 ± 0.08
O=C(NOCC1CC1)c1ccc(F)c(F)c1Nc1ccc(I)cc1Cl	0.64 ± 0.17
Cc1cccc(-c2[nH]ncc2-c2ccc3ncccc3n2)n1	1.04 ± 0.0027
CC(C)(C)OC(=O)Nc1ccc(-c2cc(C(=O)NCCCCCCC(=O)NO)no2)cc1	0.244 ± 0.003
CN(C)c1ccc(C(=O)NCCCCCCC(=O)NO)cc1	0.322 ± 0.042
O=C(CCCCCCNC(=O)c1cnc(N(c2ccccc2)c2ccccc2)nc1)NO [Rocilinostat (ACY-1215)]	0.8907 ± 0.0072
C[C@@H]1COC(Nc2ccc3ncnc(Nc4ccc(OCc5nccs5)c(Cl)c4)c3c2)=N1 [Varlitinib]	1.04 ± 0.086
S=C=Nc1cccc(NC(=S)NCCCCNC(=S)Nc2cccc(N=C=S)c2)c1	1.2 ± 0.15
C=CCn1c(=O)c2cnc(Nc3ccc(N4CCN(C)CC4)cc3)nc2n1-c1cccc(C(C)(C)O)n1	0.559 ± 0.038
C=CC(=O)Nc1cccc(Sc2nc(Nc3ccc(N4CCN(C)CC4)cc3)ncc2Cl)c1	0.846 ± 0.02
CCn1c(=O)c(-c2ccc(-c3cncs3)cc2Cl)cc2cnc(Nc3ccc(N4CCN(C)CC4)cc3)nc21	0.183 ± 0.025
COc1cc2ncnc(Oc3cccc(NC(=O)Nc4cc(C(C)(C)C(F)(F)F)on4)c3)c2cc1OC	1.1 ± 0.061
COc1cc(OC)c(NC(=O)Nc2cc(C)on2)cc1Cl	1.1 ± 0.05
CCN1C(=CC(C)=O)Sc2ccc(OC)cc21	1.11 ± 0.11
CC(CCC(=O)NCCS(=O)(=O)O)C1CCC2C3C(O)CC4CC(O)CCC4(C)C3CCC12C (centres undefined) [Sodium Tauroursodeoxycholate (TUDC)]	1.24 ± 0.12
O=C1C(Cl)=C(N2CCOCC2)C(=O)N1c1ccc(Cl)c(Cl)c1	1.17 ± 0.026
COc1cc(/C=C/C(=O)O)ccc1O [Ferulic Acid]	1.21 ± 0.12
COc1ccc(/C=C/C(=O)C2(C(=O)/C=C/c3ccc(OC)c(OC)c3)CCCCC2)cc1OC	0.238 ± 0.01
COc1cc(/C=C/C(=O)CC(=O)/C=C/c2ccc(O)c(OC)c2)ccc1O [Curcumin]	0.656 ± 0.023
O=C1c2c(O)cccc2C([C@@H]2O[C@H](CO)[C@@H](O)[C@H](O)[C@H]2O)c2cc(CO)cc(O)c21 (some centres undefined) [Aloin]	1.1 ± 0.12

SMILES	relative cell viability
N#Cc1ccc(COC[C@H]2O[C@@H](n3c(NCc4ccc(Cl)c(Cl)c4)nc4c(N)ncnc43)[C@H](O)[C@@H]2O)cc1	0.939 ± 0.0025
CCOc1ccccc1OC(c1ccccc1)C1CNCCO1 (centres undefined) [Reboxetine mesylate]	1.2 ± 0.37
c1ccc(Cn2c(-c3ccc(OCC(C4CCNCC4)n4c(-c5ccccc5)nc5ccccc54)cc3)nc3ccccc32)cc1 (centres undefined) [Deltarasin]	0.9797 ± 0.0069
CC1(C)C=C(CN2C/C(=C\c3ccc(F)cc3)C(=O)/C(=C/c3ccc(F)cc3)C2)C(C)(C)N1O	0.216 ± 0.0066
CC(C)(C)Cn1c(N)nc2ccc(-c3[nH]c(C(C)(C)C)nc3-c3ccc(F)cc3)nc21	1.34 ± 0.083
CCOC(=O)C1=C(C)NC(C)=C(C(=O)OCC)C1c1ccccc1/C=C/C(=O)OC(C)(C)C [Lacidipine]	0.785 ± 0.011
COc1ccc(COc2ccc(Cc3cnc(N)nc3N)cc2OC)cc1	1.024 ± 0.0044
Cn1c(=O)cc(N2CCC[C@@H](N)C2)n(Cc2cc(F)ccc2C#N)c1=O [Trelagliptin]	1.17 ± 0.22
CC(C=CC(=O)NO)=CC(C)C(=O)c1ccc(N(C)C)cc1 (centres undefined) [Trichostatin A (TSA)]	0.177 ± 0.0076
CN(C(Cc1ccc(OS(=O)(=O)c2cccc3cnccc23)cc1)C(=O)N1CCN(c2ccccc2)CC1)S(=O)(=O)c1cccc2cnccc12 (centres undefined)	0.992 ± 0.046
CC(NC(=O)C(O)c1cc(F)cc(F)c1)C(=O)NC1C(=O)N(C)c2ccccc2-c2ccccc21 (centres undefined)	1.07 ± 0.058
CC(C)OC(=O)C1=CN(C(=O)c2ccc(F)c(F)c2)CC(C)(C)c2c1[nH]c1ccccc21	1.13 ± 0.041
NNC(=O)c1ccncc1 [Isoniazid]	1.1 ± 0.14
O=C(NNc1ccccc1)c1ccncc1	1.06 ± 0.18
O=C(/C=C/c1ccc2ccccc2n1)c1ccncc1	0.186 ± 0.037
Cn1c(=O)cc(N2CCC[C@@H](N)C2)n(Cc2ccccc2C#N)c1=O [Alogliptin]	1.1 ± 0.21
NCc1c[nH]c(=S)n1[C@@H]1CCc2c(F)cc(F)cc2C1 [(R)-Nepicastat HCl]	1.121 ± 0.0038
CN(C)CCSSCCNC(=O)C1CCN(C(=O)CSc2ccc(Cl)cc2)CC1	1.05 ± 0.11
Cc1cc(N2CCOCC2)cc2[nH]c(-c3c(NCC(O)c4cccc(Cl)c4)cc[nH]c3=O)nc12 (centres undefined)	0.799 ± 0.15
